An excerpt weighted towards active compounds, which were near 4.6% of everything screened.
D1 agonist: activates the human D1 dopamine receptor; AID 504660; 360,000 tested, 1% active; P21728; HEK293 T-REx D1 cells, calcium flux, agonist mode; activation, % at 2 µM; further: 0% is about no effect
Target sequence (P21728 whole entry, looked up): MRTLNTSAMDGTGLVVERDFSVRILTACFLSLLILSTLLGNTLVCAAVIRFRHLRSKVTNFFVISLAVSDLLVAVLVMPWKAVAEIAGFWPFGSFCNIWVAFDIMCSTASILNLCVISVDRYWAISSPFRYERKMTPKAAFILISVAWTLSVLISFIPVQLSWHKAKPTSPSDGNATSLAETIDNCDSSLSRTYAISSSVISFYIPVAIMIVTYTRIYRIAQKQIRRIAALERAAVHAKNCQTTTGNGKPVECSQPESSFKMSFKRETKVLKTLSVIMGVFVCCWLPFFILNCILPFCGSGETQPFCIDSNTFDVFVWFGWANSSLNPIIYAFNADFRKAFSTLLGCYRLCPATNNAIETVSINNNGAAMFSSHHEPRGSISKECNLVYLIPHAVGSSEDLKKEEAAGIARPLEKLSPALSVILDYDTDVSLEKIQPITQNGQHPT
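Tetracycline-induced HEK293 TREx D1 cells, force-coupled to calcium signalling, were dye-loaded with a no-wash calcium kit. Compound was pin-added after a 10 s baseline. Fluorescence was read kinetically at 1 cycle/s for 180 s, with calcium rises flagged as agonism.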
D1 PAM: enhances dopamine response at the human D1 receptor; P21728; potentiation, % at 10 µM; 360,000 tested, 0.036% active; HEK293 TREx D1 cells, calcium flux, dopamine EC20 potentiation; in the data active means potentiation above about 30%; further: 0% is about no effect
TRHR enhancer: allosterically enhances the human TRH receptor. AID 493056. 360,000 tested, 0.66% active. enhancement, % at 2 µM. P34981. TRHR cells, fluo-8 calcium fluorescence, EC20 TRH enhancement; in the data active means enhancement above about 30%; further: 0% is about no effect
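TRHR-expressing cells loaded with fluo-8 calcium dye were read kinetically (ex 480/em 530) during compound addition, then stimulated with an EC20 of TRH (10 nM final). Enhancement of the Gq-mediated intracellular calcium response was scored.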
D1 antagonist: blocks dopamine activation of the human D1 receptor; 360,000 tested, 3.2% active; P21728; activity change, negative = inhibition, % at 10 µM; HEK293 TREx D1 cells, calcium flux, dopamine EC80; hits give low values; AID 504652; in the data active means activity change below about -30%; further: on the % scale 0 is the no-effect control and ±100 the full control effect
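Antagonism measured as reduced calcium response to an EC80 dopamine addition following 180 s compound pre-read; cells were inducible HEK293 Trex D1 plated overnight at 30 C, read kinetically at 1 cycle/sec.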
TRHR ag: activates the human TRH receptor; TRHR cells, calcium flux fluo-8, FDSS agonist mode; P34981; AID 493084; 360,000 tested, 0.18% active; activation, % at 2 µM; further: 0% is about no effect
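Read-out: compound-evoked intracellular calcium rise in TRHR cells, fluo-8 dye, kinetic FDSS fluorescence at 1 s/cycle following a 10-cycle baseline. Cells cultured overnight before dye loading (30 min–1.5 h, RT).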
* hit, by the source's call; · = no result given; ! = repeats disagree. Unless noted, no stated cut-off is given here; in the data, active means activation above about 30%; inactive means the rest.

SMILES	D1 agonist	D1 PAM	TRHR enhancer	D1 antagonist	TRHR ag
Cc1nn(CCCC(=O)Nc2cccc(F)c2)c(=O)c2c1sc1ccccc12	2.6	-0.8	1.6	4.6	1.0
NC(=O)c1nn(Cc2ccccc2)c(=O)c2ccccc12	-1.4	2.6	1.9	16.6	-0.4
Cc1ccc(CC(=O)N/N=C/c2ccc3c(c2)OCO3)cc1	-1.3	10.3	1.0	2.5	-0.1
Cc1cc(C)c(C(=O)Nc2ccc(S(=O)(=O)Nc3onc(C)c3C)cc2)c(C)c1	-1.8	-4.8	-1.1	-82.3*	0.4
Cc1cc(-c2ccc(C)c(S(=O)(=O)NCCCN3CCN(c4ccccc4F)CC3)c2)on1	10.0	-22.3	-4.2	-67.4*	-0.1
COc1cccc(CN2C(=O)c3ccccc3Sc3ccc(C(=O)NCCc4ccc(Cl)cc4)cc32)c1	7.9	0.3	17.7	4.4	2.4
Cc1cccc(NC(=O)Nc2cccs2)c1C	4.9	-3.4	12.0	-2.7	1.1
CS(=O)(=O)N1CCN=C1SCc1ccccc1	3.7	-2.1	31.5*	0.2	-0.3
COc1cc(OC)c(NC(=O)C2=C(C)C(=O)OC23CCCCCC3)cc1Cl	-0.7	-5.5	14.2	-69.8*	0.1
O=C(CSC1=Nc2ccccc2C2=NC(CCC(=O)NC3CCCCC3)C(=O)N12)Nc1cccc(C(F)(F)F)c1 (stereo not given)	29.9	2.8	-10.5	6.9	-0.5
Cc1ccc(NC(=O)C(=O)NCCCN2CCOCC2)cc1C	10.8	-2.7	0.2	2.0	-0.2
Cc1nn2c(=O)c3c4c(sc3nc2n1-c1ccccc1)COC(C)(C)C4	2.6	5.2	39.5*	1.9	-1.0
O=C(c1ccc2c(c1)N(Cc1ccccc1F)C(=O)c1ccccc1S2=O)N1CCC(Cc2ccccc2)CC1 (stereo not given)	4.3	-3.3	-4.0	3.3	0.6
COc1ccc(OC)c(C(=O)NC(CC(N)=O)c2ccc(NCc3ccc(F)c(F)c3)c([N+](=O)[O-])c2)c1 (stereo not given)	2.2	0.8	35.7*	19.1	-0.4
Nc1nonc1N/N=C/c1c(O)ccc2ccccc12	31.2*	-8.9	4.2	-21.6	0.5
Cc1ccccc1C(=O)N1CCN(c2ccc(NC(=O)c3cccnc3Cl)cc2)CC1	1.4	-1.4	-0.8	-9.8	0.9
CC(C)c1cnc2c(c1SCC(=O)NCc1ccccc1)c(=O)n(C)c(=O)n2C	0.4	2.1	-2.0	2.8	0.1
N#C/C(=C\c1ccc(O)cc1)C(=O)NCc1ccccc1	14.5	0.1	-8.0	-18.9	0.1
Cc1ccccc1Cn1ccc(NC(=O)CCSc2nc(-c3ccco3)cc(C(F)(F)F)n2)n1	7.7	-1.9	-3.9	31.2	0.3
CC(=O)c1ccc(NC(=O)CO/N=C(\C)c2cccs2)cc1	2.5	-1.3	-3.0	-35.6*	-0.1
Cn1c(CN2CCN(C(=O)c3ccccc3)CC2)nc2cc([N+](=O)[O-])ccc21	0.3	3.1	-2.4	-20.3	-0.2
CCC(=O)NNc1nc2c(F)cc(F)cc2s1	4.0	-1.8	3.3	-35.1*	0.0
CC(=O)N1c2nc(C(C)C)nn2C2(CCCCC2)[C@@H]2CCCC[C@@H]21	0.9	-0.1	2.6	-4.7	-0.8
Cc1ccc2[nH]c(=O)c(CN(Cc3nnnn3Cc3ccccc3)C3CCCC3)cc2c1	-0.7	5.5	32.6*	1.5	-0.3
CCOC(=O)c1ccc(NC(=O)CN(C)S(=O)(=O)c2ccc(Br)s2)cc1	10.2	-11.9	-6.2	-38.2*	-0.3
SMILES	D1 agonist	D1 PAM	TRHR enhancer	D1 antagonist	TRHR ag
CCC(CC)C(=O)Nc1cccc(C(=O)N2CCOCC2)c1	2.5	-0.1	1.6	-31.8*	0.1
O=C(NCCCc1nc2ccccc2n1Cc1ccccc1F)c1ccco1	-2.7	3.1	-1.1	-15.8	-1.0
COc1ccc(CC(C)CC(=O)NCCc2ccc(OC)c(OC)c2)cc1 (stereo not given)	1.3	-1.8	-10.8	-74.8*	0.1
Nc1nc(Cl)cc(NCCc2ccc(O)cc2)n1	16.3	-7.0	-7.1	-9.1	0.5
CC(C)Oc1ccc(CNS(=O)(=O)c2ccc3c(c2)C(C)(C)C(=O)N3C)cc1	0.2	0.3	6.6	-9.1	-0.1
COc1ccccc1N1CCN(/N=C\c2sccc2C)CC1	5.1	-4.3	-5.6	-43.1*	-0.4
Cc1nc2ccn(Cc3ccco3)c(=O)c2cc1C(=O)Nc1ccc(F)cc1	0.0	-7.7	1.7	1.3	-0.4
COC(=O)CSc1nc2sc3c(c2c(=O)n1-c1ccc(OC)cc1)CCN(C)C3	2.0	2.5	33.4*	3.1	1.9
COC(=O)c1ccccc1NC(=S)NC(=O)C1CCCCC1	2.5	-8.3	2.0	-64.5*	0.2
CCc1ccc(CNC(=O)c2ccc3c(c2)c(C)c(C)n3Cc2ccccc2)cc1	2.7	-4.8	-2.9	-2.1	0.6
O=C(NCc1ccccc1)C(=O)Nc1nccs1	0.9	-1.4	34.4*	-28.2	0.3
Cc1ccc(-c2nc(CS(=O)(=O)CC(=O)N3CCN(C)CC3)c(C)o2)cc1	-0.3	-3.2	7.3	-12.4	-0.7
COc1cc(NC(=O)COc2ccc(Cl)cc2)ccc1-c1cc2ccccc2oc1=O	2.0	-0.5	20.7	-41.2*	-0.2
CCOc1ccc(N2CC(c3nc4ccccc4n3CCOc3ccccc3)CC2=O)cc1 (stereo not given)	2.1	0.3	0.0	2.1	0.6
CC(=O)c1cc(C#N)c(N2CCN(c3ccccc3)CC2)nc1C	3.6	-9.6	-1.9	-43.1*	0.5
COc1ccc2nc(SCC(=O)N(C)CC(=O)Nc3ccc(F)cc3)[nH]c2c1	-0.2	-5.2	36.1*	7.9	-0.3
COc1ccc(NC(=O)CSc2nc(-c3ccccc3)[nH]c2-c2ccccc2)cc1OC	0.2	-4.5	-4.2	1.4	-0.5
N#C/C(=C(/O)c1ccc([N+](=O)[O-])s1)c1nc2ccccc2[nH]1	28.8	-2.7	-5.4	-7.7	4.0
C/C(=N\NC(=O)c1cccc(N/N=C(\C)c2ccc([N+](=O)[O-])cc2)c1)c1ccc([N+](=O)[O-])cc1	0.1	-14.4	1.5	-37.6*	-0.1
Cc1cc(=O)n2cc(-c3ccccc3)nc2[nH]1	1.1	-5.3	1.6	-10.6	0.2
COc1ccc(C)cc1NC(=O)Cn1c(=O)cc(C)c2c(C)nn(C)c21	17.4	0.3	-5.3	-30.8*	0.1
COc1ccc(S(=O)(=O)N2CCCOC2CNC(=O)C(=O)NCc2ccccc2F)cc1C (stereo not given)	6.2	-5.0	-4.3	-31.7*	-0.3
COC(=O)Cn1c(CN2CCC(Cc3ccccc3)CC2)nc2c1c(=O)n(C)c(=O)n2C	16.7	-6.8	-2.5	-36.2*	-0.9
Cc1cccc(C)c1NC(=O)N1CCCCCCC1	1.2	-2.1	39.0*	5.7	-0.3
CCc1ccccc1NC(=O)Cn1c(=O)n(CCCCCC(=O)NCc2ccc(C)cc2)c(=O)c2sccc21	5.1	1.2	-3.2	-1.0	-0.7

Screening data (PubChem BioAssay)
